# Screens: PubChem, several laboratories
# ERb SRC1 inh: inhibitors of ERβ-SRC1 coactivator interaction, primary screen, biochemical, TR-FRET, ERβ LBD, SRC-1 peptide; TR-FRET ER-beta LBD / SRC1-Cy5 peptide binding; receptor agonist-loaded with 1 µM estradiol; inhibition, % at 25.6 µM; hit rate 1.3% among 86,000; AID 633, 2007; Estrogen receptor beta (Homo sapiens), Q92731;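 active means compounds whose percent inhibition of the receptor-coactivator binding signal exceeds about 50% in the single-dose screen, limit read from the data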;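 further: 0% = receptor plus peptide wells without compound and 100% = peptide-only wells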
# ERa SRC1 inh: ERα–SRC-1 coactivator interaction inhibitors, primary screen, biochemical, TR-FRET, ERα LBD, estradiol-bound; hit rate 1.7% among 86,000; TR-FRET ER-alpha LBD / SRC-1 peptide; inhibition, % at 25.6 µM; in the data active means inhibition above about 50%;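 further: 0% = receptor plus peptide control and 100% = peptide only without receptor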
# Target sequence (P03372 whole entry, looked up, the tested form may be a part): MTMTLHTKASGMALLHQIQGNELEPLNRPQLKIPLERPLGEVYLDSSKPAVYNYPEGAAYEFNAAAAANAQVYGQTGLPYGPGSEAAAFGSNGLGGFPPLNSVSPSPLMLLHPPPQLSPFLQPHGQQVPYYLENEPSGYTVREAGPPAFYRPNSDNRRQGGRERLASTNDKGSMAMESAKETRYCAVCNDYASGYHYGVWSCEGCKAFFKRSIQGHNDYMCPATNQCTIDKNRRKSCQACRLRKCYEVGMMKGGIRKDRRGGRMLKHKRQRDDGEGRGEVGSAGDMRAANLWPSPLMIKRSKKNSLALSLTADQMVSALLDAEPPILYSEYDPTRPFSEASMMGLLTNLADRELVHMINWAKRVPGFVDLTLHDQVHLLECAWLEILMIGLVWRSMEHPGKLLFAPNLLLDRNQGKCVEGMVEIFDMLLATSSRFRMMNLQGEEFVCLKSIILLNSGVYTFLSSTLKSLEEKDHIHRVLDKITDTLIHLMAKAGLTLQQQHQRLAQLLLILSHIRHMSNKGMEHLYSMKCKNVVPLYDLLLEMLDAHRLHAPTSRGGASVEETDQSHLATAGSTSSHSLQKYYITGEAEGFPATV
# ERa SRC1 pot: enhancers of ERα–SRC-1 coactivator binding, primary screen, biochemical, TR-FRET, ERα LBD, low estradiol. Estrogen receptor (Homo sapiens), P03372. hit rate 1.3% among 86,000. TR-FRET ERalpha-LBD/SRC-Cy5 coactivator binding, 2 h; 100 = basal binding, no effect. coactivator binding (% of control), % at 25.6 µM; in the data active means activity above about 200%;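 further: binding measured in presence of low estradiol as agonist stimulus; 0% = peptide alone without receptor and 100% = receptor with peptide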
# MRP1 act: H69AR viability gain despite doxorubicin, primary screen, MRP-1 activator project, H69AR cells, CellTiter-Glo; viability increase, % at 10 µM; hit rate 0.61% among 140,000; viability rescue; AID 799, 2007;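 active means viability gain under doxorubicin at or above a set limit, the compound median plus 3 SD, cut at about 4.7% in these data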;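 further: MRP-1 overexpressing cells given doxorubicin 25 µM after compound pretreatment; 18-22 h compound pretreatment then 72 h with doxorubicin before readout; 0% = doxorubicin-only wells and 100% = vehicle-treated cells without doxorubicin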
# MRP reversal: reversal of MRP1-mediated doxorubicin resistance, primary screen, H69AR cells, doxorubicin co-treatment; H69AR cells + 2 uM doxorubicin, CellTiter-Glo, 72 h; differential viability (reversal), % at 10 µM; hit rate 0.04% among 85,000; AID 602, 2007;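 active means viability drop by adding the cancer drug above about 55%, with treated viability meeting a 40% cutoff, limit read from the data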;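 further: viability without doxorubicin minus viability with 2 µM doxorubicin for each compound; larger differential means the compound sensitizes cells more to doxorubicin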
# Starred values were filed as active, the others as inactive; nt = not tested or not shown; [ ] = another dose, or the depositor's remark. Only some compounds are listed: those with a hit (about 2.7% of all), similar ones and a draw of the others.
SMILES,ERb SRC1 inh,ERa SRC1 inh,ERa SRC1 pot,MRP1 act,MRP reversal
CCOC(=O)c1[nH]c(COC(=O)CCOc2ccccc2OC)c(C(=O)OCC)c1C,nt,nt,nt,2.0,nt
O=C(Nc1cccc(C(F)(F)F)c1)c1ccc2nc(N3C(=O)CCC3=O)sc2c1,nt,nt,nt,-2.2,nt
O=C(Nc1nnc(COc2ccc(Cl)cc2)s1)C1CCCO1 (centres undefined),-8.9,-0.3,104.9,8.9*,-0.6
CCCCOC(=O)c1ccc(NC(=O)/C=C/c2cccs2)cc1,nt,nt,nt,4.8*,nt
CCN1CCN(c2nc(-c3ccncc3)nc3ccccc23)CC1,-5.9,0.2,96.0,-4.7,32.6
CCOc1cccc(SCc2noc(C(=O)NCC3CCCO3)c2C(=O)O)c1 (centres undefined),nt,nt,nt,-0.8,nt
NNC(=O)CNC(c1ccccc1)c1cc(Br)ccc1NC(=O)c1cccc(Cl)c1 (centres undefined),nt,nt,nt,11.1*,nt
CCOC(=O)c1ccc(Oc2nc(NC(C)(C)C)nc(N(C)C)n2)cc1,-2.1,-7.6,156.7,7.0*,-4.7
CC(C)C(=O)N1CCN(c2ccccc2NC(=O)c2cccc(Cl)c2)CC1,-4.7,-3.1,92.8,-2.8,78.1*
CC(C)(C)NC(=O)COC(=O)c1cc(F)c(F)cc1Cl,nt,nt,nt,-1.6,nt
CCn1c2ccccc2c2nnc(SCc3ccccc3)nc21,22.5,56.4*[fluorescence artefact?],89.6,-3.9,-9.6
CCn1c2ccccc2c2nnc(SCC(=O)Nc3cc(C)on3)nc21,30.5,20.3,136.4,-0.6,7.7
COc1ccc(NC(=O)c2oc3ccccc3c2NC(=O)C(C)(C)C)cc1,nt,nt,nt,5.5*,nt
ClC(Cl)(c1nnnn1-c1ccccc1)c1nnnn1-c1ccccc1,nt,nt,nt,-5.5,nt
CCOC(=O)c1cnc2c(C)c(Cl)ccc2c1Nc1ccc(S(=O)(=O)Nc2ncccn2)cc1,nt,nt,nt,-0.1,nt
CC1(C)C2CC=C(/C=N/NC(=O)c3ccc(O)cc3)C1C2 (centres undefined),nt,nt,nt,0.3,nt
CCc1ccc(N(C(=O)c2snc(C(N)=O)c2N)C(C(=O)NCCC(C)C)c2c[nH]c3ccccc23)cc1 (centres undefined),nt,nt,nt,-2.4,nt
O=C(CCC(=O)c1cccs1)Nc1nnc(C2CC2)s1,41.6,52.4*,64.5,-0.3,6.6
COC(=O)/C=c1/sc2nc3ccccc3n2c1=O,-3.8,3.7,160.2,-0.5,5.2
CCC(C)(C)n1nnnc1CN1CCN(C(c2ccccc2)c2ccccc2)CC1,22.0,16.8,85.2,-1.6,-11.7
N=c1c(C(=O)NCc2ccco2)cc2c(=O)n3ccccc3nc2n1Cc1ccc(Cl)cc1,58.2*[fluorescence artefact?],79.8*[fluorescence artefact?],74.7,-4.8,-8.8
CCCCCCCCNC(=O)CCNC(=O)c1ccc(C(C)(C)C)cc1,0.1,5.6,95.6,-0.4,11.9
N=c1c2c3c(sc2nc2n1CCCCC2)CCCCC3,-2.2,-10.4,93.7,-1.8,6.1
Cc1ccc(S(=O)(=O)c2cc3c(=O)n4ccccc4nc3n(Cc3ccco3)c2=N)cc1,63.1*[fluorescence artefact?],46.8,83.0,-0.2,-14.1
O=c1/c(=C/c2ccccn2)sc2nc3ccccc3n12,47.3,90.3*[fluorescence artefact?],68.1,-5.7,4.6
SMILES,ERb SRC1 inh,ERa SRC1 inh,ERa SRC1 pot,MRP1 act,MRP reversal
Cc1ccc(C)c(Cn2c(=O)n(-c3ccc(CC(=O)NCc4ccco4)cc3)c(=O)c3sccc32)c1,54.5*,79.6*[fluorescence artefact?],127.0,-3.2,11.9
COc1cc(-c2noc(-c3cccc(Cl)c3)n2)cc(OC)c1OC,15.8,4.8,233.0*,-0.8,0.8
O=C(N/N=C/c1ccccn1)c1cc(-c2ccc3ccccc3c2)n[nH]1,nt,nt,nt,7.5*,nt
CC1(C)CC(=O)c2c(oc3cc(O)c(O)cc23)C1,58.3*[fluorescence artefact?],26.8,71.2,-3.0,-30.1
Cc1c(N2C(=O)/C(=C/c3ccccc3)SC2=S)c(=O)n(-c2ccccc2)n1C,nt,nt,nt,8.0*,nt
Cc1ccc(S(=O)(=O)N2CCC(=O)N(CCOC(=O)NCc3ccccc3)CC2)cc1,nt,nt,nt,-2.1,nt
C#C[C@]1(O)CC[C@H]2[C@@H]3CCc4cc(OC)ccc4[C@H]3CC[C@@]21C,nt,nt,nt,0.7,nt
CCOc1ccc(C(=O)Nc2ccc(NC(=O)c3ccco3)c(Cl)c2)cc1Cl,48.4,12.4,714.6*[fluorescence artefact?],-5.9,3.5
c1ccc(N2CCN(c3nc(-c4ccccn4)nc4ccccc34)CC2)cc1,nt,nt,nt,-5.7,nt
CC(=O)c1oc2ccccc2c1NC(=O)COC(=O)c1ccc(-n2nc(C)cc2C)cc1,32.5,75.0*[fluorescence artefact?],79.2,nt,-14.9
CCOC(=O)C1=C(C)Nc2sc(C(=O)c3ccc(OC)cc3)c(N)c2C1c1ccc(C(=O)OC)cc1 (centres undefined),nt,nt,nt,7.3*,nt
Cc1occc1C(=O)NNC(=O)C(c1ccccc1)c1ccccc1,nt,nt,nt,0.0,nt
C=CCn1cnc2c(c1=O)c1nc3ccccc3nc1n2-c1ccccc1,27.6,-4.1,95.8,nt,9.3
Cc1ccc(C(=O)Nc2nc(=O)n(C(=O)C3CC3)s2)cc1,nt,nt,nt,0.8,nt
COc1ccc(Cl)cc1NC(=O)C(C)Sc1nncn1C (centres undefined),-3.4,-0.7,111.7,-3.0,11.2
CCSc1nnc(NC(=O)COc2ccc3ccccc3c2)s1,10.6,20.8,259.2*[fluorescence artefact?],-1.6,-12.9
CCN(CC)S(=O)(=O)c1cccc(NC(=O)COC(=O)CCC(=O)c2ccc(F)cc2)c1,nt,nt,nt,-1.3,nt
Cn1c2ccccc2c2nnc(SCc3ccc4nonc4c3)nc21,28.9,55.0*[fluorescence artefact?],77.5,-1.1,-12.2
Cc1cc(/C=C2\SC(=S)NC2=O)c(C)n1C,nt,nt,nt,5.5*,nt
O=C(CSc1nnc(COc2ccc(Cl)cc2)o1)N1c2ccccc2CCc2ccccc21,-3.5,-1.4,109.0,0.4,-53.9
Cc1ccc(CN(Cc2cc3cc(C)ccc3[nH]c2=O)C(=O)N2CCOCC2)cc1,-6.1,-0.1,484.5*,-0.7,-11.3
Cc1ccc(CNC(=O)c2cc3c(=O)n4ccccc4nc3n(Cc3ccco3)c2=N)cc1,54.6*[fluorescence artefact?],81.7*[fluorescence artefact?],53.4,nt,-20.7
COc1ccc(N2CCN(Cc3cc(=O)oc4cc(-c5ccccc5)c(O)cc34)CC2)cc1,43.3,64.1*[fluorescence artefact?],70.0,-2.9,-6.5
Cc1ccc(-c2cc(C(=O)Nc3nccs3)c3ccccc3n2)o1,nt,nt,nt,-4.0,nt
Cc1nn(-c2ccc(F)cc2)c2nc(N)c(C#N)c(-c3cccs3)c12,34.0,19.0,243.1*[fluorescence artefact?],-2.1,0.5
Cc1nnc(NC(=O)CCC(=O)NCc2cccs2)s1,-6.3,-5.4,97.4,-0.8,-0.2
